Most compounds without a hit are left out; they make up all but 27% or so of the library.
CYP2C9 activ – increases human cytochrome P450 2C9 activity. AID 1024. 1.4% of 96,000 active. P11712. activation factor at 5 µM. recombinant CYP2C9, luciferin-H conversion, luminescence; active compounds read high; factor 1 = untreated enzyme, 0 = blocked;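 active = activation factor of 2 or more for CYP2C9 at a 5 µM dose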
sEH inhibitor – blocks human soluble epoxide hydrolase activity | inhibition, % at 2 µM | recombinant human sEH enzymatic activity assay | AID 707 | 0.34% of 91,000 active | P34913; in the data active = inhibition above about 80%
Target sequence (P34913 whole entry, looked up): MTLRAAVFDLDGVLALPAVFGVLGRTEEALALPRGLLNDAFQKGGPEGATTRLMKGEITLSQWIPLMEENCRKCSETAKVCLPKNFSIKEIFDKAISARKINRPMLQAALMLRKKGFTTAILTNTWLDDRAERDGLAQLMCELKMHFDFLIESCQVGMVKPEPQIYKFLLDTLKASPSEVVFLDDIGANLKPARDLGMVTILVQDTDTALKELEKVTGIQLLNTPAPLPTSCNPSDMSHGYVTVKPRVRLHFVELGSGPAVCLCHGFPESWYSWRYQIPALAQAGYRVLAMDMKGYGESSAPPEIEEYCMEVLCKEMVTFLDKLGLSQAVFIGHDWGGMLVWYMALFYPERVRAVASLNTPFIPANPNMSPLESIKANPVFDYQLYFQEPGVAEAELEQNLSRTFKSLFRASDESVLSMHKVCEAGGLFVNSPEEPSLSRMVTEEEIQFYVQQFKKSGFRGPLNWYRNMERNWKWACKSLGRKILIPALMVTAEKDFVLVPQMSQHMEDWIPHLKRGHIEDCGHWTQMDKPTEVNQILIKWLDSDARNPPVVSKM
CYP2C19 inhib – inhibitors of human CYP2C19; P33261; CYP2C19 Supersomes, luciferin-H EGE luminescence, 30 min; inhibition, % at 5 µM; 21% of 96,000 active; AID 778;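 active = CYP2C19 inhibition above a set limit at 5 µM in the primary screen, cut at about 50% in these data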
CYP2C19 act – increases human CYP2C19 enzyme activity; activation factor at 5 µM; recombinant CYP2C19, luciferin-H EGE luminescence; active compounds read high; 0 = fully inhibited enzyme, 1 = untreated enzyme; P33261; AID 1025; 96,000 tested, under 10 active;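 active = activation factor of at least 2 at 5 µM in the primary screen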
sEH act – increases human soluble epoxide hydrolase activity | P34913 | purified human sEH enzymatic activity, activator screen | activation, % at 2 µM | 0.04% of 91,000 active | AID 717; in the data active = activation above about 37%
CYP2C9 inhib – human CYP2C9 inhibition; P11712; CYP2C9 Supersomes, luciferin-H conversion, luminescence; inhibition, % at 5 µM; 20% of 96,000 active; AID 777;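 active = blocking of liver enzyme CYP2C9 beyond about 50% at 5 µM, limit read from the data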
Hits are given with their value; 0 = inactive; - = no result given.

SMILES	CYP2C9 activ	sEH inhibitor	CYP2C19 inhib	CYP2C19 act	sEH act	CYP2C9 inhib
O=S(=O)(/C=C/c1ccccc1)N1CCN(c2ccc(F)cc2)CC1	0	0	0	0	0	0
CSc1nsc(/C=C/Nc2ccc(C)cc2)c1C#N	0	0	0	0	0	0
COc1ccc(CC(=O)Nc2cc(C)ccn2)cc1	0	0	85	0	0	0
CCc1ccc2[nH]c(=O)c(C(c3nnnn3Cc3ccco3)N3CCC(C)CC3)cc2c1 (stereo not given)	0	0	60	0	0	0
COc1ccc(Nc2nc(C)nc3c2nnn3Cc2ccccc2)cc1OC	-	0	-	-	0	-
Cc1ccc(S(=O)(=O)N2CCN(S(C)(=O)=O)CC2)cc1	-	0	-	-	0	-
Cn1c(CN2CCCCC2)c(C#N)c2ccccc21	0	0	98	0	0	0
COc1ccc2nc(Nc3nc(CSc4nnnn4-c4ccccc4)cc(=O)[nH]3)nc(C)c2c1	0	0	0	0	0	0
COc1ccc(CNC(=O)C(C)NC(=O)c2cc3ccccc3o2)cc1 (stereo not given)	0	0	0	0	0	76
CCOc1ccccc1NC(=O)CN(Cc1ccccc1)S(C)(=O)=O	0	0	93.6	0	0	0
COCCn1c(C)cc(C(=O)CSc2nnc3ccccn23)c1C	0	-	71	0	-	0
O=C(NCC1COc2ccccc2O1)C1CCCN(S(=O)(=O)c2cnc[nH]2)C1 (stereo not given)	0	-	90	0	-	50
COc1ccc(CC(=O)Nc2cccc(C(=O)O)c2C)cc1	0	0	0	0	0	0
CNC(=O)C1CC(=O)N(CCc2ccc(OC)cc2)C(=Nc2ccc(OC)cc2)S1 (stereo not given)	-	0	-	-	0	-
CN(c1cccc(NC(=O)CSc2ccc(Cl)cc2)c1)S(C)(=O)=O	0	0	0	0	0	0
CCOC(=O)CC(=O)CSCC(=O)Nc1ccc(C)cc1	0	0	53.7	0	0	0
CCOC(=O)c1csc(NC(=O)c2ccc(S(=O)(=O)N(C)C)cc2)n1	0	-	0	0	-	0
CCOC(=O)CN1CC23C=CC(O2)C(C(=O)Nc2ccc(C(C)=O)cc2)C3C1=O (stereo not given)	0	0	0	0	0	0
Cc1cc(C)c(C#N)c(SCSCc2ccccc2)n1	0	0	99	0	0	74
CCCSc1nsc(NC(=O)C(c2ccccc2)c2ccccc2)n1	0	0	0	0	0	72.7
COc1ccc(OC)c(S(=O)(=O)NCC2CCCO2)c1 (stereo not given)	0	-	0	0	-	0
Cc1ccc(NC(=O)CSc2nnc(-c3ccncc3)o2)cc1	0	0	98	0	0	51
CCc1ccc(NC(=O)C(=O)NCCN2CCN(C(=O)c3ccco3)CC2)cc1	-	0	-	-	0	-
O=C(NCc1nnc(SCC(=O)N2CCCC2)o1)c1c(F)cccc1Cl	0	0	0	0	0	0
COc1ccccc1NC(=O)CSc1nc2ccccc2cc1Cc1ccccc1	0	0	99	0	0	55
SMILES	CYP2C9 activ	sEH inhibitor	CYP2C19 inhib	CYP2C19 act	sEH act	CYP2C9 inhib
O=C(c1ccc(COc2c(F)c(F)cc(F)c2F)o1)N1CCN(c2ccccc2)CC1	-	0	-	-	0	-
CCC(=O)Nc1cc(C)c(NC(=O)c2ccccc2OC)cn1	2.6	0	0	0	0	0
CCCCOc1ccc(CNC(=O)NS(=O)(=O)c2ccc(OCC)cc2)cc1	0	0	0	0	0	86.4
O=C(Nc1ccc(-c2nc3ccccc3o2)cc1)C1CCCO1 (stereo not given)	0	0	0	0	0	0
c1ccc(-c2nc(Sc3ncnc4c3cnn4-c3ccccc3)n[nH]2)cc1	0	0	0	0	0	0
CC(=O)c1cccc(S(=O)(=O)N(Cc2cc3cc4c(cc3[nH]c2=O)OCCO4)CC2CCCO2)c1 (stereo not given)	0	0	0	0	0	0
CC1(C)Nc2ccccc2N(CC(=O)N2CCCCC2)C1=O	0	0	0	0	0	0
OCCN(Cc1ccccc1)Cc1cccc(C(F)(F)F)c1	0	0	73	0	0	0
CCOC(=O)c1c(C#N)cnn1-c1ccc(C)cc1	0	0	0	0	0	0
O=C(COc1ccccc1)N1CCN=C1SCc1cccnc1	0	0	0	0	0	0
